Each structure is given as a SMILES string. Records with an inconclusive call do not appear. Values without a mark were called inactive. The source made the active and inactive calls. The call rests on the fitted dose curve; in most records, active means well fitted curve in the direction sought with a large enough effect; inconclusive means small, poorly fitted or top-dose-only effect, or another doubt; inactive means no such curve, though single readings can be large; an effect the other way counts as inactive or inconclusive.

Chain of Rap guanine nucleotide exchange factor 3 (Homo sapiens) (O95398 whole entry, looked up): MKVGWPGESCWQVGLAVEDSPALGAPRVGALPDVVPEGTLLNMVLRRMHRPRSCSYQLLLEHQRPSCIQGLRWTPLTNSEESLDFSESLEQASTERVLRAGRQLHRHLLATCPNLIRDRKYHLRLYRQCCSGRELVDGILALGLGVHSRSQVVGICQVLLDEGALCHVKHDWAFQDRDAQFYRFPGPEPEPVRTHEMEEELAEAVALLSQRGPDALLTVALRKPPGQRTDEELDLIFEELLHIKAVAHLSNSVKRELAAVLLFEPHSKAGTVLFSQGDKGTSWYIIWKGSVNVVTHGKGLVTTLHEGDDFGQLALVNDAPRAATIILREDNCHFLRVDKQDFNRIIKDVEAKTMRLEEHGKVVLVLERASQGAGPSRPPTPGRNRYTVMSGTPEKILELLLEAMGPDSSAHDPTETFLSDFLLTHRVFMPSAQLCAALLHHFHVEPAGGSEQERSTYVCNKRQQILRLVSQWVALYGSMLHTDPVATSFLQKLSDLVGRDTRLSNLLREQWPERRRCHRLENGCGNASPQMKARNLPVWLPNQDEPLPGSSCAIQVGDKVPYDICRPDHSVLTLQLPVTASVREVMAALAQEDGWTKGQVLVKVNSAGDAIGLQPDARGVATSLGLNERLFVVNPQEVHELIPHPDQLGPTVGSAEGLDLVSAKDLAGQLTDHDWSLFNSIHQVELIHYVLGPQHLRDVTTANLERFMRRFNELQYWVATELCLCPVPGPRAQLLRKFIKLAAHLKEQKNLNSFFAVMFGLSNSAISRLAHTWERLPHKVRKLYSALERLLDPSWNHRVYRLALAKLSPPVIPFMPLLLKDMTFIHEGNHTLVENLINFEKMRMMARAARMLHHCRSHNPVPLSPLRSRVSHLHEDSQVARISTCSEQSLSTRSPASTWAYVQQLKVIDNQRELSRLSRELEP

The first test concerns the target Rap guanine nucleotide exchange factor 3 (Homo sapiens) (UniProt O95398). The test is described as follows: Confirmatory qHTS for antagonist of cAMP-regulated guanine nucleotide exchange factor 3 (EPAC1) (AID 1645880). Further: nearly all actives have a fitted effect of over 55% in size. Further: potency means the concentration at half of the fitted maximal effect.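 On activity, negative = inhibition: plate controls were DMSO only for no effect and full effect of the ATA control for full effect.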 The settings on record: EPAC1 Rap1B-BODIPY-GDP exchange, fluorescence; series mostly up to 115 µM; activity, negative = inhibition: at the top concentration. The method, boiled down: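 Nucleotide exchange uses 100 nM EPAC1, 250 nM RAP1B-BODIPY-GDP and 50 uM GDP, with compounds in a concentration-titration series. After 5 min at room temperature, fluorescence (480 nm ex/540 nm em) is read every 5 min for 30 min. Data are normalized to control ATA and DMSO.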
A general note: In qHTS, concentration-response curves come from the screen itself.
Take `O=c1oc2ccccc2c(O)c1C(CC(O)c1ccc(-c2ccc(Br)cc2)cc1)c1ccccc1` (stereo unspecified): the Potency is 15.7 µM (active). In the case of `CC(C)=CC1C(C(=O)OCc2cccc(Oc3ccccc3)c2)C1(C)C` (stereo unspecified), the “activity, negative = inhibition” value is 8.15%. The same measure, in the same setting: as for `C[C@H]1O[C@@H](O[C@H]2[C@@H](O)C[C@H](O[C@H]3[C@@H](O)C[C@H](O[C@H]4CC[C@@]5(C)[C@H](CC[C@@H]6[C@@H]5CC[C@]5(C)[C@@H](C7=CC(=O)OC7)CC[C@]65O)C4)O[C@@H]3C)O[C@@H]2C)C[C@H](O)[C@@H]1O`, the figure is -12.1%; as for `O=c1[nH]c2ccccc2n1C1CCN(CCCC(c2ccc(F)cc2)c2ccc(F)cc2)CC1`, -18.9%.

The target is the same in another test. Nature of the test: Confirmatory qHTS for agonist of cAMP-regulated guanine nucleotide exchange factor 3 (EPAC1) (AID 1645881).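 Further: EPAC1 catalysed release of BODIPY-GDP from Rap1B seen as fluorescence loss; nearly all actives have a fitted effect of over 75% in size.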 To be noted: EPAC1 Rap1B BODIPY-GDP exchange fluorescence, 100% = cAMP control response; series mostly up to 154 µM; activation: at the top concentration.
With `Clc1ccc(COC(Cn2ccnc2)c2ccc(Cl)cc2Cl)cc1` (stereo unspecified), the molecule was called inactive. As for `O=c1oc2ccccc2c(O)c1C(CC(O)c1ccc(-c2ccc(Br)cc2)cc1)c1ccccc1` (stereo unspecified), the “activation” value was -0.358%.

Consider `CC(C)(C)CC(C)(C)c1ccc(O)cc1`, for which the molecule was classed as inactive. For the molecule `CC(C)=CC1C(C(=O)OCc2cccc(Oc3ccccc3)c2)C1(C)C` (stereo unspecified), the “activation” value was 6.48%. Turning to `C[C@H]1O[C@@H](O[C@H]2[C@@H](O)C[C@H](O[C@H]3[C@@H](O)C[C@H](O[C@H]4CC[C@@]5(C)[C@H](CC[C@@H]6[C@@H]5CC[C@]5(C)[C@@H](C7=CC(=O)OC7)CC[C@]65O)C4)O[C@@H]3C)O[C@@H]2C)C[C@H](O)[C@@H]1O`, the “activation” value was -16.6%. The same measure, in the same setting: next, `Oc1cc(Cl)ccc1Oc1ccc(Cl)cc1Cl`: 9.94% [at 314 µM]; `O=c1[nH]c2ccccc2n1C1CCN(CCCC(c2ccc(F)cc2)c2ccc(F)cc2)CC1`: 3.17%.
